Results taken from PubChem BioAssay (NCATS).
Results filed as inconclusive are left out. Entries that show only a call come without a potency. Calls of active or inactive are those of the source. The call rests on the fitted dose curve; in most records, active means well fitted curve in the direction sought with a large enough effect; inconclusive means small, poorly fitted or top-dose-only effect, or another doubt; inactive means no such curve, though single readings can be large; an effect the other way counts as inactive or inconclusive.

Legend:
[1] = biological target: Aldehyde dehydrogenase, mitochondrial (Homo sapiens) (UniProt P05091); assay: qHTS for Inhibitors of the Aldehyde Dehydrogenase Family (ALDH2) Primary screen (AID 2061308); settings: ALDH2 enzyme inhibition qHTS, 1536-well; series mostly up to 56 µM; further: nearly all actives have a fitted effect of over 55% in size
[2] = biological target: Retinaldehyde dehydrogenase 3 (Homo sapiens) (UniProt P47895); assay: qHTS for Inhibitors of the Aldehyde Dehydrogenase Family (ALDH1A3) Primary screen (AID 2061315); settings: ALDH inhibition qHTS; series mostly up to 56 µM

Structure (SMILES)	Potency [1]	Potency [2]
CCN(Cc1ccccc1)c1ccc(Br)cn1	inactive	inactive
CCN(C)c1ncnc2ccc(-c3ccc4c(c3)OCO4)cc12	inactive	inactive
CC(=O)Nc1ccc(-c2nc3ccccc3s2)cc1	inactive	inactive
COc1cc(-c2csc(N3CCC(C(N)=O)CC3)n2)cc(OC)c1OC	inactive	inactive
Cc1ccc(NC(=O)CN2C(=O)N/C(=C\c3cccn3-c3ccc(C(=O)NC#N)cc3)C2=O)cc1	inactive	inactive
O=C(Cc1ccccc1)Nc1sc2c(c1C(=O)Nc1ccc(Cl)cc1)CCOC2	inactive	inactive
COc1ccc2cc3c(NC(=O)c4ccco4)nn(C)c3nc2c1	inactive	inactive
Cc1ccc(-c2ccc(=O)n(CC(=O)NCCC3CC3)n2)cc1	inactive	inactive
C/C=C(\C)C(=O)OC1C(C)C2(O)C(C=C(CO)CC3(O)C(=O)C(C)=CC32)C2C(C)(C)C12OC(=O)C(C)C (stereo not drawn)	inactive	inactive
Cc1cc2c(s1)c1cnn(Cc3ccc(C#N)cc3)c(=O)c1n2C	inactive	inactive
O=C1CCCC2=C1C(c1cccc(C(F)(F)F)c1)N=C(Nc1nc3ccccc3o1)N2 (stereo not drawn)	inactive	inactive
Cc1nc(NCc2ccccc2)c2nc(-c3ccccc3)n(CC3CCN(C)CC3)c2n1	inactive	inactive
O=C(Nc1ncc(Cc2ccc(C(F)(F)F)cc2)s1)c1cnc(-c2ccccc2)s1	inactive	inactive
N#Cc1ccc(NS(=O)(=O)c2ccc3c(c2)CCC(=O)N3)cc1	inactive	inactive
N#CN1CCC(NS(=O)(=O)c2cccc(C(F)(F)F)c2)CC1	inactive	inactive
CC(=O)Nc1nc(-c2ccc3c(c2)CCN3C(=O)c2ccccc2C)c(C)s1	inactive	inactive
CN(C)c1cccc(-c2ccnc(N3CCC(C(N)=O)CC3)n2)c1	inactive	inactive
COc1cccc(NCc2ccc(O)c3ncccc23)n1	inactive	inactive
CC(=O)Nc1cc2c(s1)CNCC2	inactive	inactive
O=S(=O)(Nc1nccs1)c1ccc(NCc2cc(F)ccc2O)cc1	inactive	inactive
COc1cc(O)c(C(CC(=O)N2CC(C)CC(C)C2)c2ccc(O)cc2)c(OC)c1 (stereo not drawn)	inactive	inactive
CC(=O)Nc1sc2c(c1-c1cccc(N(C)C)c1)CCNC2	inactive	inactive
O=C(N/C=C/c1ccccc1)c1cccc([S+](=O)([O-])Nc2ccccc2F)c1	inactive	inactive

Structure (SMILES)	Potency [1]	Potency [2]
CN(Cc1cccs1)c1ncnc2ccc(-c3ccc4cn(C)nc4c3)cc12	inactive	inactive
CCOC(=O)C1CCN(C(=O)C2(NC(=O)Nc3ccccc3Cl)CC2)CC1	inactive	inactive
O=C(NCCc1nc2ccccc2n1CCO)C1CCCCC1	inactive	inactive
CCOC(=O)c1c(CNCc2ccccc2F)c2sc(C)cc2n1C	inactive	inactive
CCOC(=O)c1csc(-n2nc(-c3ccc(F)c(F)c3)c(Cc3ccc(S(N)(=O)=O)cc3)c2N)n1	inactive	inactive
O=C(Nc1ncc(Cc2ccc(C(F)(F)F)cc2)s1)c1ccc(-c2cccc([N+](=O)[O-])c2)o1	inactive	inactive
O=C(c1ccc2c(c1)ncn2-c1ccc(C(F)(F)F)cc1)N1CCCCC1	inactive	inactive
Cn1nnnc1Sc1ncnc2scc(-c3ccccc3Cl)c12	inactive	inactive
O=C1CCc2cc(S(=O)(=O)Nc3cccc(Br)c3)ccc2N1	inactive	inactive
O=C1c2ccccc2C(=O)N1C1CCCCC1	inactive	inactive
CN(C)S(=O)(=O)c1ccc(-c2nc(NCc3ccc(-c4ccnc(C(F)(F)F)c4)cc3)c3ccccc3n2)cc1	inactive	inactive
O=S(=O)(c1ccc2c(c1)OCCCO2)N1CCN(S(=O)(=O)c2c(F)cccc2F)CC1	inactive	inactive
O=C(O)c1ccc(-c2cccc(-c3nn4c(=O)cc(N5CCNCC5)nc4s3)c2)cc1	inactive	inactive
CN(Cc1nccs1)S(=O)(=O)c1ccc(Nc2nc(-c3ccccc3)cs2)cc1	inactive	inactive
CC1CC(O)/C=C/C(O)/C=C\C(=O)O1 (stereo not drawn)	inactive	inactive
Cc1cc(C)nc(NC(=S)N2CCN(c3ccc(Cl)cc3S(C)(=O)=O)CC2)c1	inactive	inactive
O=C(c1ccc2c(c1)ncn2-c1cccc(Cl)c1)N1CCCCC1	inactive	inactive
NC(=O)C1CCN(c2nc(-c3cccc(C(F)(F)F)c3)cs2)CC1	inactive	inactive
CC(=O)N1CCc2cc(S(=O)(=O)Nc3ccc(C)c(C)c3)ccc21	inactive	inactive
Cc1c(P(=S)(c2ccccc2)c2ccccc2)[n+]2ccccc2n1CCCCCc1ccccc1	inactive	inactive
NC(=O)C1CCN(c2nc(-c3cccc(N)c3)cs2)CC1	inactive	inactive
N#Cc1nc(Nc2ccc(-c3ccccc3)cc2)nc(NC2CCCC2)n1	inactive	inactive
O=C(Nc1cccc(C(F)(F)F)c1)c1cccs1	inactive	inactive

Structure (SMILES)	Potency [1]	Potency [2]
Clc1ccccc1-c1ccc2ncnc(NCc3cccs3)c2c1	inactive	inactive
COc1cccc(CNc2ncnc3ccc(-c4c(C)noc4C)cc23)c1	inactive	inactive
CCC12CCCN3CCc4c(n(c5ccccc45)C(O)C1)C32 (stereo not drawn)	inactive	inactive
O=[N+]([O-])c1nccn1CO[C@@H](CO)[C@H](O)CO	inactive	inactive
Cc1cc(C)n2ncc(C(=O)NCc3ccco3)c2n1	inactive	inactive
CC(=O)Nc1ccc(Cl)cc1C(=O)c1ccc[nH]1	inactive	inactive
Cc1ccccc1-c1ccc(NC(=O)c2cccs2)cn1	inactive	inactive
COc1ccccc1C1=Nn2c(nnc2-c2ccccc2O)SC1	inactive	inactive
NC(=O)C1CCN(c2nc(-c3ccc4c(c3)OCCCO4)cs2)CC1	inactive	inactive
Cc1cc(C)cc(Cn2ncc3c4sc(C)cc4n(C)c3c2=O)c1	inactive	inactive
NC(=O)C1CCN(c2ncc(-c3cccc(F)c3)s2)CC1	inactive	inactive
COc1ccccc1C(=O)OCC#CCSc1nnc(-c2cccc3ccccc23)o1	inactive	inactive
CSc1cnc(-c2ccccc2C(C)C)nc1NCc1ccc(-c2cccnc2)cc1	inactive	inactive
CC(C)CC(OC(=O)CNC(=O)c1ccccc1)C(=O)Nc1cc(C(F)(F)F)ccc1Cl (stereo not drawn)	inactive	inactive
O=C(Nc1ccc2ccccc2c1)Nc1nnc(-c2ccccc2Cl)s1	inactive	inactive
COc1ccc(S(=O)(=O)Nc2cnccc2C(=O)Nc2nc(-c3ccccc3)cs2)cc1	inactive	inactive
Cc1ccc(NS(=O)(=O)c2ccc3c(c2)N(C)C(=O)CO3)cc1C	inactive	inactive
COc1ccc(C2Nc3ccccc3C(=O)N2Cc2ccco2)cc1CSc1c(C)cccc1C (stereo not drawn)	inactive	inactive
O=C(Nc1cccc2c1cnn2-c1ccc(F)cc1)c1ccccn1	inactive	inactive
O=S(=O)(Nc1nc(CN2CCOCC2)nc2sc3c(c12)CCCC3)c1ccc2ccccc2c1	inactive	inactive
Oc1cccc(C2NC(=S)Nc3cccc(F)c32)c1 (stereo not drawn)	inactive	inactive
C=C[C@@]12COC(=O)C(=C)C1[C@@H](O)[C@H](C(=C)C(=O)OC)[C@@H](OC(=O)C(=C)CO)C2 (stereo partly drawn)	inactive	inactive
CC1CCC(C(=O)Nc2ccc([S+](=O)([O-])Nc3nccs3)cc2)CC1 (stereo not drawn)	inactive	inactive

Structure (SMILES)	Potency [1]	Potency [2]
CC(C)CC(=O)c1c(O)cc2c(c1O)C(CC(C)C)C1=C(O2)C(C)(C)C(=O)C(C)(C)C1=O (stereo not drawn)	inactive	inactive
Cc1cn(-c2cccc(NC(=O)c3ccc(C)c(Nc4nccc(-c5cccnc5)n4)c3)c2)cn1	inactive	inactive
CC(=O)O[C@@H]1C=C2[C@H](CC[C@@]3(C)[C@@]2(O)CC[C@H]2Cc4c([nH]c5ccccc45)[C@@]23C)O[C@@H]1C(C)(C)O	inactive	inactive
Cc1cc2c(s1)c1cnn(Cc3c(F)c(F)c(C)c(F)c3F)c(=O)c1n2C	inactive	inactive
COCCNc1nc(C)nc2c1nc(-c1ccccc1)n2CCN1CCCC1	inactive	inactive
Cc1ccc(NS(=O)(=O)c2cc3c(cc2N2CCCCC2)NC(=O)CC3)cc1C	inactive	inactive
Cc1ccc(-c2ccc(=O)n(CC(=O)N(C)C(C)c3ccco3)n2)cc1 (stereo not drawn)	inactive	inactive
Cc1cc2c(s1)c1cnn(Cc3ccc(-c4ccccc4)cc3)c(=O)c1n2C	inactive	inactive
CCOC(=O)c1nn(-c2ccccc2)c(=O)c2c(N)sc(C)c12	inactive	inactive
CC1=C[C@@H]2[C@H]3[C@@H]4O[C@@](C)(CC[C@H]4O)[C@H]3CC(=O)[C@]23C(=O)N[C@@H](CC(C)C)[C@@H]3[C@@H]1C	inactive	inactive
O=C(Nc1nnc(-c2ccncc2)s1)NC12CC3CC(CC(C3)C1)C2	inactive	inactive
O=C(Nc1ccc(Cl)c(Cl)c1)Nc1ccnc(-c2ccncc2)n1	inactive	inactive
N#Cc1c(-c2ccc(OCCOCCOCCNC(=O)CCCC[C@@H]3SC[C@@H]4NC(=O)N[C@@H]43)cc2)no[n+]1[O-]	inactive	inactive
O=C1NS(=O)(=O)c2cscc21	inactive	inactive
Cc1ccc(-c2ccc(=O)n(CCNCCc3ccccc3)n2)cc1	inactive	inactive
Cc1cc(NS(=O)(=O)c2cc3c(cc2F)NC(=O)CC3)ccc1F	inactive	inactive
COc1c(NS(=O)(=O)c2ccc(C)cc2)cccc1C(=O)Nc1nc(-c2ccccc2)cs1	inactive	inactive
COc1ccc2nc(-c3ccc(N(C)C)cc3)sc2c1	inactive	inactive
c1ccc(CN(Cc2ccccc2)Cc2nnc(-c3cc4ccccc4[nH]3)o2)cc1	inactive	inactive
COc1ccc(NC(=O)c2ccc(-c3nc4ccccc4[nH]3)cc2)cc1OC	inactive	inactive
